PLK1 PBD block: blocks phosphopeptide binding to human PLK1 polo-box domain; AID 720504; Plk1 PBD binding of FITC phosphopeptide, fluorescence polarization; 2.8% of 360,000 active; Potency, µM, usual class: inhibitors; further: series mostly up to about 57 µM; nearly all actives have a fitted effect of over 65% in size
G9a inh: blocks human histone lysine methyltransferase G9a. Q96KQ7. G9a H3K9 monomethylation, AlphaScreen, 2 h. Potency, µM (highest dose often 102 µM), most hits filed as inhibitors. 8.8% of 350,000 active; further: nearly all actives have a fitted effect of over 75% in size
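Readings reflect AlphaScreen signal from monomethyl-H3K9 antibody detection. HMT at 20 nM; substrate b-H3K9 500 nM; cofactor SAM 20 uM; 2 h RT reaction; compounds tested as titrations in qHTS with 15 min preincubation.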
CCT chaperon mod: cytosolic chaperonin activity modulation; purified chaperonin ATPase assay, HTRF ADP detection, 30 min; activity change, % (test concentration not listed), hits read low; 0.3% of 360,000 active; in the data active means activity change below about -30%
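Nucleotide hydrolysis assay: TRiC at 20–40 nM final (set by batch activity) with 10 uM ATP, 30 min at 37 °C, in presence of 76 uM compound. Detection by competitive ADP HTRF, 30 min ambient.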
Mm-Cpn inhibitor: inhibitors of Methanococcus maripaludis chaperonin TRiC (MmCpn). purified Mm-Cpn ATPase, ADP Transcreener TR-FRET. Potency, µM (top dose mostly 76.9 µM), hits mostly inhibitors. 0.031% of 330,000 active; further: nearly all actives have a fitted effect of over 80% in size
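Quantitative HTS used 25 nM Mm-CPN and 10 uM ATP in magnesium/KCl Tris buffer, pH 7.4, with 1 mM DTT. Hydrolysis ran 30 min at 37°C; ADP was read by HTRF.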
Sfp inh: blocks B. subtilis Sfp PPTase activity. AID 1490. Q9F4F7. Biochemical Sfp PPTase activity, qHTS. Potency, µM, actives largely listed as inhibitors. 3.5% of 310,000 active;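 further: the enzyme is Sfp with the accession as filed and its product quenches rhodamine fluorescence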
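Reaction rates are the 30-min fluorescence difference (ex 525, em 598 nm) in wells containing 15 nM Sfp, 5 uM rhodamine-CoA and 12.5 uM BHQ-2-YbbR at pH 7.6 with 10 mM MgCl2.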
VDR inhibitor: vitamin D3 receptor (human) inhibition. VDR-SRC2-3 peptide fluorescence polarization, 2 h. P11473. 0.93% of 400,000 active. Potency, µM, usual class: inhibitors
Target sequence (P11473 whole entry, looked up): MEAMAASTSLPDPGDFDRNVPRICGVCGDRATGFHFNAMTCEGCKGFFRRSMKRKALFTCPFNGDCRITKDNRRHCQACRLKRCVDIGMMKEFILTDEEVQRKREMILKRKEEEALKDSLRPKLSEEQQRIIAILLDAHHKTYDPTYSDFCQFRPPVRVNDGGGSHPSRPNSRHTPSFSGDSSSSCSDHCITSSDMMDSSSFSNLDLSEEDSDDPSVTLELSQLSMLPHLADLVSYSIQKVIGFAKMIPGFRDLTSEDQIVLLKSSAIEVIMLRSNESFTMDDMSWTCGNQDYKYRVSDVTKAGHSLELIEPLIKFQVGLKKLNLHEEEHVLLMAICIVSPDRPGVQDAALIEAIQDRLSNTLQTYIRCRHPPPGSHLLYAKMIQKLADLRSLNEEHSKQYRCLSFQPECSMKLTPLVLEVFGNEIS
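Inhibition of the VDR/SRC2-3 peptide interaction is quantified by fluorescence polarization. Compounds (23 nl, pintool) incubate with the reagents for 2 hours at ambient room temperature.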
Hits are given with their value; - = inactive; ? = inconclusive; . = no result shown; [ ] = dose if it differs, or a comment. Most compounds without a hit are left out; they make up all but 10% or so of the library. Unless noted, the call rests on the fitted dose curve; in most records, active means well fitted curve in the direction sought with a large enough effect; inconclusive means small, poorly fitted or top-dose-only effect, or another doubt; inactive means no such curve, though single readings can be large; an effect the other way counts as inactive or inconclusive.

SMILES | PLK1 PBD block | G9a inh | CCT chaperon mod | Mm-Cpn inhibitor | Sfp inh | VDR inhibitor
CCc1nn(CC(=O)NCc2ccco2)c(=O)c2cc3cc(F)ccc3n12 | . | - | . | . | . | -
O=C(Cc1ccc(Cl)cc1)Nc1ncc([N+](=O)[O-])s1 | ? | 35µM | - | - | - | -
O=C(NC(=S)Nc1ccc(S(=O)(=O)Nc2nccs2)cc1)c1ccccc1F | 15µM | 10µM | - | - | - | ?
Cc1ccc(C)c(SCC(=O)NNC(=O)c2ccccc2)c1 | - | 44.7µM | - | - | - | -
CCc1cccc(Nc2c([N+](=O)[O-])cc(C(=O)N3CC(=O)Nc4ccccc43)cc2[N+](=O)[O-])c1 | - | 25µM | - | - | - | -
CC(C)(C)c1ccc(C2C(C(=O)c3ccco3)=C(O)C(=O)N2CC2CCCO2)cc1 (stereo not given) | - | - | - | - | - | -
CCc1ccc2oc(C(=O)Nc3cccc(Cl)c3C)cc(=O)c2c1 | . | - | . | . | . | -
CCOc1ccccc1NS(=O)(=O)c1c(C(=O)OC)sc2cccc(F)c12 | . | - | . | . | . | -
COCCCNC(=O)CCCn1c(SCC(=O)c2ccc(F)cc2)nc2c(sc3ccccc32)c1=O | . | - | . | . | . | -
CCC(=O)Nc1nnc(S(=O)(=O)N2CCCC2)s1 | - | . | - | - | - | -
COc1cc(-c2cc(C(=O)Nc3cccc(S(=O)(=O)N(C)C)c3)c3ccccc3n2)cc(OC)c1OC | - | - | - | - | - | -
O=C(c1cccc(F)c1)N1CCC2(CCCN(Cc3ccccc3)C2)CC1 | . | -[12.7 µM] | . | . | - | -
N#Cc1c(NC(=O)c2ccc([N+](=O)[O-])o2)sc2c1CCC2 | - | 31.6µM | - | - | - | -
COc1ccc(C)cc1NC(=O)C(c1ccccc1)N1CCN(CC(=O)N2CCOCC2)CC1 (stereo not given) | - | 45µM | - | - | . | -
Brc1ccc(-c2nn3c(-c4ccccn4)nnc3s2)o1 | - | 20µM | - | - | 8.91µM | -
O=C(Nc1cccc(F)c1)N1CCCC2(CCN(C(=O)c3cccc(F)c3)CC2)C1 | . | -[12.7 µM] | . | . | - | -
COC(=O)[C@@]1(Cc2ccccc2-c2ccco2)C=C[C@H](C)[C@@H](c2ccccc2)N1C(=O)C(F)(F)F | . | . | . | . | ? | 45µM
Cc1nc2scc(C)n2c(=O)c1S(=O)(=O)NCCc1ccccc1 | 11.9µM | - | - | - | - | ?
Cc1cc(C)cc(NC(=O)c2cccc(C(=O)Nc3cc(C)cc(C)c3)c2)c1 | . | - | . | . | . | -
COc1ccc(N2CCN(CC(O)COc3cc(C)cc(C)c3)CC2)cc1 (stereo not given) | - | 39.8µM | - | - | - | -
Cc1cccc2cc(CN(Cc3ccc(F)cc3)C(=O)N3CCOCC3)c3nnnn3c12 | 24µM | - | - | - | - | -
O=C(Nc1ccc(Cl)cc1)N1CCN(c2ccccc2)CC1 | 27µM | - | - | - | - | -
COc1cc(SC)ccc1C(=O)NCCOc1c(C)cc(C)cc1C | - | - | - | - | 50µM | -
COc1ccc(-[n+]2c(C)cc(/C=C3\Sc4ccccc4N3C)cc2C)cc1 | - | 50µM | - | - | 20µM | -
Cc1cc(=O)[nH]c(SCC(=O)C23CC4CC(CC(C4)C2)C3)c1C#N | 23.8µM | -[12.7 µM] | - | - | - | ?
N=C1N(/N=C/c2ccccc2)C(=Nc2ccccc2)C(=S)N1c1ccccc1 | - | 10µM | - | - | 31.6µM | -
Nc1nonc1C(=O)NCCNCc1cccc(Cl)c1Cl | . | - | . | . | . | -
Cc1ccc2nc(SCC(=O)Nc3ncccn3)[nH]c2c1 | - | . | - | - | - | -
Cc1cccc(-c2n[nH]c(=S)n2/N=C/C=C/c2ccco2)c1 | - | 1.6µM | - | - | ? | ?
